Bioassay records from PubChem BioAssay.
An excerpt weighted towards active compounds, which were near 2.1% of everything screened.
EWS-Fli block = EWS/Fli transcriptional activity inhibition. A673 NR0B1-luciferase reporter, viability-normalised. inhibition, % at 12.6 µM. actives 0.67% (n = 350,000);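 active = mean inhibition of at least 50% after viability correction, with every replicate also passing that limit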;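 also: firefly luciferase signal divided by Alamar Blue viability fluorescence both relative to DMSO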
KKLEB cytotox = counter-screen for CF NF-kB inhibitors: cytotoxicity; KKLEB CF airway cells viability, ATPlite luminescence, overnight; active compounds read low; cells stimulated with P. aeruginosa culture filtrate; actives 0.36% (n = 360,000); activity change (cytotoxicity), % at 5 µM;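 active = corrected activity change at or below -50% at 5 µM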
HIF-2a block = inhibitors of HIF-2a | 786-0 RCC cells HIF-2a reporter, luciferase luminescence, overnight | inhibition, % at 18.8 µM | actives 0.72% (n = 360,000) | AID 624352;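 active = inhibition of the luminescence signal of 40% or more relative to plate controls, in a single-dose primary screen at 18.75 µM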
CF NFkB block = blocks PAF-induced NF-kB reporter in cystic fibrosis cells; actives 0.86% (n = 360,000); inhibition, % at 5 µM; KKLEB NF-kB-GFP reporter, GFP fluorescence overnight;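 active = at least 50% inhibition at 5 µM, scaled per plate between neutral and stimulator controls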;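 also: PAF is a Pseudomonas aeruginosa culture filtrate used as stimulus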
PAX8 reporter = PAX8 transcriptional activity inhibition | AID 652154 | RMG-I TPO-luciferase reporter, SteadyGlo, 24 h | actives 1.2% (n = 360,000) | inhibition, % at 12.6 µM;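 active = mean replicate inhibition at least 60% with every replicate also reaching 60%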;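 also: luciferase light reporting Pax8 driven TPO promoter activity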
Each line names hits and unclear results; the compound was inactive in the other large screens; ! = not confirmed by another sample.

Cc1ccc2nc(-c3ccc(SCC(=O)Nc4ccc5c(c4)OCCO5)nc3)[nH]c2c1	none (no result: EWS-Fli block, PAX8 reporter)
Nc1nn(S(=O)(=O)c2ccccc2)cc1-c1ccc([N+](=O)[O-])cc1	EWS-Fli block 83
C[C@@H]1CN([C@H](C)CO)C(=O)c2ccccc2-c2ccccc2CO[C@@H]1CN(C)Cc1ccccc1C(F)(F)F	PAX8 reporter 75.2 (no result: KKLEB cytotox, HIF-2a block, CF NFkB block)
CNC[C@@H]1Oc2ccc(NS(=O)(=O)c3c(C)noc3C)cc2C(=O)N([C@H](C)CO)C[C@H]1C	none (no result: KKLEB cytotox, HIF-2a block, CF NFkB block)
CO[C@H]1CN(C)C(=O)c2cc(NC(=O)CC(F)(F)F)ccc2OC[C@@H](C)N(C(=O)c2ccccc2F)C[C@H]1C	none (no result: KKLEB cytotox, HIF-2a block, CF NFkB block)
CC(C)CCSc1nc(N)c(C#N)cc1C#N	CF NFkB block 51 (no result: EWS-Fli block, PAX8 reporter)
C[C@H]1CN([C@@H](C)CO)C(=O)Cc2cc(NC(=O)c3ccncc3)ccc2O[C@H]1CN(C)C(=O)Nc1ccccc1	none (no result: KKLEB cytotox, HIF-2a block, CF NFkB block)
Cc1cc(C(=O)N/N=C/c2ccc(Cl)c([N+](=O)[O-])c2)c(C)n1-c1ccc(F)cc1	HIF-2a block 61
C[C@H]1CCCCO[C@H](CN(C)C(=O)Nc2ccc(C(F)(F)F)cc2)[C@@H](C)CN([C@@H](C)CO)C(=O)c2cc(NS(=O)(=O)c3ccc(F)cc3)ccc2O1	PAX8 reporter 84 (no result: KKLEB cytotox, HIF-2a block, CF NFkB block)
O=C(C[C@@H]1C[C@H]2c3cc(NC(=O)CC4CC4)ccc3O[C@H]2[C@@H](CO)O1)NCCN1CCCCC1	none (no result: KKLEB cytotox, HIF-2a block, CF NFkB block)
S=c1[nH]nc(-c2ccccn2)n1/N=C/c1cccc2ccccc12	PAX8 reporter 122
C=C1CC(Cn2cc(Br)c(=O)[nH]c2=O)(c2ccc(-c3ccccc3)cc2)OC1=O (stereo not given)	EWS-Fli block 53, HIF-2a block 94, CF NFkB block 87, PAX8 reporter 99
COc1ccc(-c2c[n+](CC(=O)OC3CC(C)CCC3C(C)C)c3n2CCC3)cc1 (stereo not given)	PAX8 reporter 91
CS(=O)(=O)N1CC(=O)N2[C@H](CO)[C@H](c3ccc(C#Cc4ccc(F)cc4)cc3)[C@@H]2C1	none (no result: KKLEB cytotox, HIF-2a block, CF NFkB block)
COCCNC(=O)/C(C#N)=C/C=C/c1ccccc1[N+](=O)[O-]	PAX8 reporter 80
COc1ccc(/C=C2\SC(=S)N(CCCC(=O)N3CCOCC3)C2=O)cc1	HIF-2a block 68 (no result: EWS-Fli block)
COCCNC(=O)/C(C#N)=C/c1ccc(O)c([N+](=O)[O-])c1	none
Cc1noc(/C=C/c2ccco2)c1S(=O)(=O)N1CCC(C(=O)N(C)Cc2ccccc2)CC1	none (no result: EWS-Fli block, PAX8 reporter)
CCN(CC)C1Oc2cc3c(cc2C(c2cc(OC)c(OC)c(OC)c2)C1C)OCO3 (stereo not given)	EWS-Fli block 64, PAX8 reporter inconclusive
C[C@@H]1CCCCO[C@@H](CN(C)C(=O)Nc2ccc(C(F)(F)F)cc2)[C@H](C)CN([C@H](C)CO)C(=O)c2cc(NS(=O)(=O)c3ccc(F)cc3)ccc2O1	PAX8 reporter 88 (no result: KKLEB cytotox, HIF-2a block, CF NFkB block)
CCCCCCCCCCOC(=O)Cn1c(COc2ccccc2C)[n+](C)c2ccccc21	CF NFkB block 60 (no result: EWS-Fli block, PAX8 reporter)
O=C(C[C@H]1CC[C@@H]2[C@H](COC[C@H](O)CN2Cc2ccc3c(c2)OCO3)O1)N1CCCCC1	none (no result: KKLEB cytotox, HIF-2a block, CF NFkB block)
CC=Cc1ccc2n(c1=O)C[C@H]1[C@H](CO)[C@@H](C(=O)NC3CCC3)N(CC)[C@@H]21 (mixture of isomers)	PAX8 reporter 87 (no result: KKLEB cytotox, HIF-2a block, CF NFkB block)
CN(C)CC(=O)N1[C@H](CO)[C@@H](c2ccccc2)C12CN(C(=O)c1cccc(F)c1)C2	none (no result: KKLEB cytotox, HIF-2a block, CF NFkB block)
O=S(=O)(/N=C(/Nc1cccc2ccccc12)c1ccccc1)c1cccs1	none (no result: EWS-Fli block, PAX8 reporter)
COc1ccc(-c2ccc(C3[C@@H]4CN(C(=O)Nc5cccc(F)c5)C[C@H]3N4)cc2)cc1 (stereo not given in full)	PAX8 reporter 100! (no result: KKLEB cytotox, HIF-2a block, CF NFkB block)
COc1ccccc1CN1[C@@H]2CN(C(=O)C3CCC3)c3ccccc3[C@@H]2[C@@H]1CO	none (no result: KKLEB cytotox, HIF-2a block, CF NFkB block)
O=C(COc1ccccc1[N+](=O)[O-])Nc1ccc(NC(=O)c2cc3ccccc3o2)cc1	none
Cc1noc(C)c1S(=O)(=O)N(C)C[C@H]1Oc2ccc(NS(=O)(=O)c3cn(C)cn3)cc2CC(=O)N([C@@H](C)CO)C[C@H]1C	none (no result: KKLEB cytotox, HIF-2a block, CF NFkB block, PAX8 reporter)
C[C@H]1CN([C@@H](C)CO)S(=O)(=O)c2ccc(C#CC3CCCC3)cc2O[C@H]1CN(C)Cc1cccnc1	none (no result: KKLEB cytotox, HIF-2a block, CF NFkB block)
O=C(N/N=C/c1ccc(Cl)c([N+](=O)[O-])c1)c1cc(-c2ccc3c4c(cccc24)CC3)n[nH]1	PAX8 reporter 97
Cc1noc(C)c1NC(=O)Nc1ccc2c(c1)C(=O)N([C@@H](C)CO)C[C@@H](C)[C@H](CN(C)Cc1ccc(C(F)(F)F)cc1)OCCCC[C@@H](C)O2	none (no result: KKLEB cytotox, HIF-2a block, CF NFkB block)
C[C@H]1CCC/C=C/[C@@H]2C[C@H](O)C[C@H]2[C@H](O)[C@H](S(=O)c2ccc(O)cc2)CC(=O)O1 (stereo not given in full)	EWS-Fli block 66, CF NFkB block 66, PAX8 reporter 111
Cc1cc2nc(-c3ccc(SCC(=O)Nc4ccc5c(c4)OCCO5)nc3)[nH]c2cc1C	KKLEB cytotox -54 (no result: PAX8 reporter)
COc1cc2c3nnc(-c4ccc(F)cc4)c-3cn(Cc3cccc(C)c3)c2cc1OC	KKLEB cytotox -77
Cc1noc(C)c1NC(=O)N(C)C[C@@H]1Oc2ccc(NS(=O)(=O)c3c(C)noc3C)cc2CC(=O)N([C@@H](C)CO)C[C@H]1C	none (no result: KKLEB cytotox, HIF-2a block, CF NFkB block)
Cn1c(NC(=O)C[n+]2cc(-c3ccc(Cl)cc3)n3c2CCC3)cc(=O)n(C)c1=O	none
CCCn1c(C)cc(C(=O)COc2ccc(C)nc2[N+](=O)[O-])c1C	none
CNC[C@H]1Oc2c(NC(=O)c3cc(C)nn3C)cccc2C(=O)N([C@H](C)CO)C[C@@H]1C	none (no result: KKLEB cytotox, HIF-2a block, CF NFkB block)
CCC(=O)N1CC2(C1)[C@@H](c1ccc(-c3cccc(OC)c3)cc1)[C@@H](CO)N2C(C)=O	none (no result: KKLEB cytotox, HIF-2a block, CF NFkB block)
COCC(=O)N(C[C@@H]1N[C@@H](CO)[C@H]1c1ccc(C2=CCCCC2)cc1)C(C)C	none (no result: KKLEB cytotox, HIF-2a block, CF NFkB block)
O=C(C[C@@H]1C[C@@H]2c3cc(NC(=O)NC4CCCC4)ccc3O[C@@H]2[C@@H](CO)O1)NCCc1ccccc1	none (no result: KKLEB cytotox, HIF-2a block, CF NFkB block)
O=C(CC1SC(=Nc2ccc(OC(F)F)cc2)N(CCN2CCOCC2)C1=O)Nc1ccc(F)cc1F (stereo not given)	none
C/C=C/c1ccc(C2[C@@H]3CN(C(=O)Nc4ccc(F)cc4)C[C@H]2N3)cc1 (stereo not given in full)	none (no result: KKLEB cytotox, HIF-2a block, CF NFkB block)
C[C@@H]1CN([C@@H](C)CO)C(=O)c2cc(C3=CCCC3)cnc2O[C@H]1CN(C)Cc1ccccc1	none (no result: KKLEB cytotox, HIF-2a block, CF NFkB block, PAX8 reporter)
Cc1noc(/C=C/c2ccco2)c1S(=O)(=O)N1CCC(C(=O)NC(C)c2ccccc2)CC1 (stereo not given)	PAX8 reporter 94
